Inconclusive results are not listed. Active and inactive are the calls of the source. The calls were made as follows: active = hit-call score of the fitted dose curve at least 0.9, where 1 is the maximum; inconclusive = response in the unintended direction; inactive = score below 0.9.
target: rat Peripheral-type Benzodiazepine Receptor (PBR), Tspo (gene 24230) (UniProt P16257); assay: NVS_MP_rPBR: NovaScreen (NVS) Membrane Protein Assay for rat Peripheral-type Benzodiazepine Receptor (PBR) (AID 2283335)
Sequence (P16257 whole entry, looked up): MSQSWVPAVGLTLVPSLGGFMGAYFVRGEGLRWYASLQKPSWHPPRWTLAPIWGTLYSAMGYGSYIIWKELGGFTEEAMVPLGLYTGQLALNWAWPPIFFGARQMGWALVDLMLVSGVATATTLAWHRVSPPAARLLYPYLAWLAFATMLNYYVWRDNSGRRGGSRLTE
Description: NVS_MP_rPBR is a biochemical, single-readout assay that uses extracted gene-proteins from Rat kidney membranes in a tissue-based cell-free assay. Measurements were taken 1 hour after chemical dosing in a 48-well plate.NVS_MP_rPBR is one of one assay component(s) measured or calculated from the NVS_MP_rPBR assay. It is designed to make measurements of radioligand binding, a form of binding reporter, as detected with scintillation counting signals by Filter-based radiodetection technology.Data from the assay component NVS_MP_rPBR was analyzed into 1 assay endpoint. This assay endpoint, NVS_MP_rPBR, was analyzed in the positive analysis fitting direction relative to DMSO as the negative control and baseline of activity. Using a type of binding reporter, loss-of-signal activity can be used to understand changes in the binding as they relate to the gene Tspo. Furthermore, this assay endpoint can be referred to as a primary readout, because the performed assay has only produced 1 assay endpoint. To generalize the intended target to other relatable targets, this assay endpoint is annotated to the transporter intended target family, where the subfamily is cholesterol transporter.
Binding assays used specific radioligands (tritiated, iodinated) with non-radioactive competitive displacement ligands in agonist or antagonist protocols (as indicated) and various reference compounds and inhibitors to titrate specific binding to receptors and transporters. Most enzyme assays (CYPs, kinases, phosphatases, proteases, HDACs) used recombinant protein and specific substrates (fluorescence mostly, some colorimetric and radioactive) and inhibitors, followed by a biochemical separation of substrate and product. All assays for the biochemical HTS were initially run in duplicate at a single concentration (10 uM for CYP450 assays and 25 uM for all others). […] Each assay was run with positive and negative controls, and concurrent controls on every plate. The follow-up (secondary) screen tested active chemical-pairs in concentration series, as well as a few additional assays not tested in the primary screen, some selected negative inactives, and several cases re-run in the concentration series for confirmatory purposes.

Row | SMILES | outcome | AC50
1 | COC(=O)N(C(=O)N1CO[C@@]2(C(=O)OC)Cc3cc(Cl)ccc3C2=N1)c1ccc(OC(F)(F)F)cc1 | inactive | 
2 | COP(=S)(OC)Oc1ccc([N+](=O)[O-])c(C)c1 | inactive | 
3 | CC(C)NC(=O)N1CC(=O)N(c2cc(Cl)cc(Cl)c2)C1=O |  | 13.3 µM (active)
4 | O=C(Nc1ccccc1-c1ccc(Cl)cc1)c1cccnc1Cl | inactive | 
5 | CC(C)=CC1C(C(=O)OCc2coc(Cc3ccccc3)c2)C1(C)C (stereo not given) | inactive | 
6 | N#Cc1c[nH]cc1-c1cccc2c1OC(F)(F)O2 | inactive | 
7 | Cc1c(COC(=O)[C@@H]2[C@H](/C=C(\Cl)C(F)(F)F)C2(C)C)cccc1-c1ccccc1 | inactive | 
8 | COc1ccc(-c2ccccc2)cc1NNC(=O)OC(C)C |  | 0.0966 µM (active)
9 | CCN(CC)C(=O)C(C)Oc1cccc2ccccc12 (stereo not given) |  | 0.125 µM (active)
10 | CCN(CC)c1nc(C)cc(OP(=S)(OC)OC)n1 |  | 0.467 µM (active)
11 | Clc1nc(Cl)nc(Nc2ccccc2Cl)n1 |  | 1.3 µM (active)
12 | N#Cc1c(Cl)cccc1Cl | inactive | 
13 | CCOP(=S)(OCC)Oc1nc(Cl)n(C(C)C)n1 |  | 12.9 µM (active)
14 | OC(c1ccc(Cl)cc1)(c1ccc(Cl)cc1)C(Cl)(Cl)Cl | inactive | 
15 | CC1(C)C(C=C(Cl)Cl)C1C(=O)OC(C#N)c1cccc(Oc2ccccc2)c1 (stereo not given) |  | 5.01 µM (active)
16 | CC(C)Oc1cccc(NC(=O)c2ccccc2C(F)(F)F)c1 |  | 0.28 µM (active)
17 | COCC(=O)N(c1c(C)cccc1C)C(C)C(=O)OC (stereo not given) |  | 25 µM (active)
18 | CCCCOCN(C(=O)CCl)c1c(CC)cccc1CC |  | 1.65 µM (active)
19 | CCNP(=S)(OC)O/C(C)=C/C(=O)OC(C)C (stereo not given) |  | 11.8 µM (active)
20 | CCCCC(C#N)(Cn1cncn1)c1ccc(Cl)cc1 (stereo not given) |  | 12.5 µM (active)
21 | COC(=O)c1c(C(F)F)nc(C(F)(F)F)c(C2=NCCS2)c1CC(C)C |  | 0.484 µM (active)
22 | CC(C)(C)C(=O)C(Oc1ccc(Cl)cc1)n1cncn1 (stereo not given) |  | 2.37 µM (active)
23 | CCOC(=O)C(C)OC(=O)c1cc(Oc2ccc(C(F)(F)F)cc2Cl)ccc1[N+](=O)[O-] (stereo not given) |  | 6.45 µM (active)
24 | CNC(=O)Oc1cccc2ccccc12 |  | 25 µM (active)
25 | COCC(C)N(C(=O)CCl)c1c(C)csc1C (stereo not given) |  | 2.95 µM (active)
26 | COP(=S)(OC)SCn1nnc2ccccc2c1=O |  | 13.6 µM (active)
27 | O=C1C2CC=CCC2C(=O)N1SC(Cl)(Cl)Cl (stereo not given) | inactive | 
28 | CC1(C)C(C(=O)OC(C#N)c2cccc(Oc3ccccc3)c2)C1(C)C (stereo not given) | inactive | 
29 | Cc1nc(N(C)C)nc(OC(=O)N(C)C)c1C |  | 19 µM (active)
30 | CCOP(=O)(OCC)Oc1nc(Cl)c(Cl)cc1Cl |  | 1.6 µM (active)

Source: PubChem BioAssay (EPA / NIEHS)
